TGFb SMAD3 inh – TGF-b pathway inhibition; HepG2 CAGA-GFP TGF-b/SMAD3 reporter, GFP fluorescence, 18 h; TGF-beta stimulated, 500 pg/mL final; Potency, µM (top dose mostly 46.1 µM), for the others: at the top dose activity, negative = inhibition, most hits filed as inhibitors; AID 588855; actives 1.2% (n = 410,000); also: % is scaled to controls: 0 for no effect and ±100 for the full control effect; nearly all actives have a fitted effect of over 65% in size
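Using HEPG2 CAGA-GFP reporter cells at 1000 cells/well, we pinned test compounds, stimulated with recombinant TGF-beta (500 pg/mL final) and measured total well GFP after 18 h.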
12-LOX inh – inhibitors of human 12S-lipoxygenase ALOX12; Potency, µM (series often up to 108 µM), without a hit: top-dose activity change, negative = inhibition, hits mostly inhibitors; P18054; purified 12hLO, xylenol orange hydroperoxide absorbance; actives 1.1% (n = 580,000); AID 1671190; also: % is scaled to controls: 0 for no effect and ±100 for the full control effect
Target sequence (P18054 whole entry, looked up): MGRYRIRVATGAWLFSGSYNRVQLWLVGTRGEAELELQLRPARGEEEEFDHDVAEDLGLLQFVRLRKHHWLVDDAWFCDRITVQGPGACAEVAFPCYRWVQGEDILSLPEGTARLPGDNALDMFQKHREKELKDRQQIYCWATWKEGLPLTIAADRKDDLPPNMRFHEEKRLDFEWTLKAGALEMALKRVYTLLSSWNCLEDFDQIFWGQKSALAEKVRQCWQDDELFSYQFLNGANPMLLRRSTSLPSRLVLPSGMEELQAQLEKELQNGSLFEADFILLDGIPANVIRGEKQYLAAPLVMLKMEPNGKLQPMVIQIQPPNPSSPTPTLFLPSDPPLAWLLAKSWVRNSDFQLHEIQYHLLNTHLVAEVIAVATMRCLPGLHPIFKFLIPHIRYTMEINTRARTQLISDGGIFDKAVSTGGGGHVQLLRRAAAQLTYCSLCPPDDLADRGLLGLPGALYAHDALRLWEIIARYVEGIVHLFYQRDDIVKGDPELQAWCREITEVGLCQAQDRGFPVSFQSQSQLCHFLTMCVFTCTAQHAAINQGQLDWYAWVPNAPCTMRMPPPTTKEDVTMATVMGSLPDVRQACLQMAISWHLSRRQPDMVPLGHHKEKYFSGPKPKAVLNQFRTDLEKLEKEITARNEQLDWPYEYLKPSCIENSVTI
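Hydroperoxide product was detected by ferrous iron/xylenol orange as the 573 to 405 nm absorbance ratio. Arachidonic acid at 40 uM (final) was turned over for 30 min at room temperature by 150 nM human 12hLO, pH 7.0 Hepes buffer, after 15 min compound preincubation.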
HepG2 viability – HepG2 cytotoxicity, counter-screen for TGF-b inhibitors; HepG2 CAGA-GFP viability, ATP luminescence, 18 h; Potency, µM (series often up to 46.1 µM), for inactives: at the top dose activity change, negative = cytotoxicity, most hits filed as cytotoxic; actives 0.76% (n = 410,000); AID 588856
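HepG2 CAGA-GFP cells (1000/well, DMEM with 1% FBS) received compound, then TGF-beta at 500 pg/mL final, and were incubated 18 hours at 37 degrees C. Viability was read by CellTiter-Glo luminescence. Media-only wells were set as complete cell-killing and DMSO as no toxicity.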
S2 tox – reduces viability in counter-screen for ATXN expression inhibitors. S2 cells (HEK-293 line with an ATXN2-luciferase reporter) viability, CellTiter-Fluor protease fluorescence, 24 h. Potency, µM (top dose mostly 56.7 µM), hits mostly cytotoxic. actives 0.49% (n = 400,000); also: nearly all actives have a fitted effect of over 40% in size
ATXN2 expr inh – ATXN2 expression inhibition; HEK-293 ATXN2-luciferase reporter, luminescence, 24 h; Potency, µM (highest dose often 57 µM), for inactives: top-dose activity change, negative = inhibition, hits mostly inhibitors; actives 0.72% (n = 360,000); AID 1745845; also: % is scaled to controls: 0 for no effect and ±100 for the full control effect; nearly all actives have a fitted effect of over 55% in size
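ATXN2-luciferase reporter cells (luciferase flanked by upstream and downstream ATXN2 gene portions) were treated 24 h at 37 °C with compounds at up to 57 uM. SteadyGlo luminescence gave expression; GF-AFC fluorescence gave viability.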
Active calls of the source: *; i = inactive; ? = inconclusive; · = no result shown; ! = repeats disagree; [ ] = remark or other dose. Compounds with a hit are over-represented: about 2.7% of the library has one in this group of screens. Calls follow the shape of the dose curve; as a rule, active = well fitted curve in the direction sought with a large enough effect; inconclusive = small, poorly fitted or top-dose-only effect, or another doubt; inactive = no such curve, though single readings can be large; an effect the other way counts as inactive or inconclusive. Potency is read from the fitted curve at half-maximal effect.

SMILES	TGFb SMAD3 inh	12-LOX inh	HepG2 viability	S2 tox	ATXN2 expr inh
O=S(=O)(Nc1cccc2cccnc12)c1ccccc1Br	6.3µM*	·	-40%	·	·
N/C(=N\S(=O)(=O)c1cc(C(F)(F)F)cc(C(F)(F)F)c1)c1ccc(Cl)cc1	10µM*	-24%	-119%	?	?
COc1cc(C#N)cc(Cl)c1OCc1ccc(C#N)cc1	·	18%	·	·	·
CCCNc1nc(NCc2ccccc2OC)c2cnn(C)c2n1	0%	40µM*	-26%	i	-16%
O=C(CC1Nc2ccccc2NC1=O)Nc1cccc(C(F)(F)F)c1 (centres undefined)	·	7%	·	·	·
CCC(=O)N1Cc2ccccc2CC2(CCN(Cc3ccc(O)cc3)C2)C1 (centres undefined)	·	12%[6.33 µM]	·	·	·
CCN(CC(=O)Nc1ccc(OC)cc1)C(=O)Cc1coc2cc(C)c(C)cc12	0%	203%	11µM*	i	-11%
COCCNC(=O)CSc1c2c(nc3cc(Cl)ccc13)CCCC2	?	5%	-24%	·	·
Cc1ccc(C(=O)/C=C\N(C)C)cc1	·	56µM*	·	·	·
COc1ccccc1N1CCCc2ncc(C(=O)NCc3cccc(Cl)c3)cc21	·	24%[176 µM]	·	·	·
CCc1c(C(=O)Nc2ccccc2)c(C)[nH]c(=S)c1C#N	1%	4µM*	-3%	i	-2%
Cc1cccc(NC(=O)CCc2ccccc2)c1	-6%	-3%	-29%	i	24%
CCc1cccc(CC)c1NC(=O)CSc1nc(CN(C)C)nc2ccccc12	·	1%	·	·	·
Cn1cnc2c1c(=O)n(Cc1ccccc1F)c(=O)n2C	·	31%	·	·	·
O=C(N/N=C/c1ccc(O)cc1O)/C(=C/c1ccccc1)CCO	?	?	-26%	?	10µM*
COc1ccc(-c2nc3cc(NC(=O)CC(C)C)ccc3o2)cc1	·	8%	·	·	·
CC(C)(C)c1nc2cc(Cl)c([N+](=O)[O-])cc2o1	7.1µM*	1%	-20%	i	-32%
COc1ccc([C@H]2C[C@@H](O)[C@@H](O)[C@@H]2NCc2ccccc2)cc1	·	11%[176 µM]	·	·	·
CCCCCC(=O)Nc1cccc(C2=NOC3(C2)C[C@H](C(N)=O)N(C(=O)c2ccccc2)C3)c1 (some centres undefined)	10%	14%	-2%	i	-4%
Cc1ccc([C@@H]2CC=C(C(=O)O)[C@H](c3ccc(Br)cc3)N2S(=O)(=O)c2ccc(C)cc2)cc1	?	?	-14%	i	1%
O=c1oc2c(-c3cccc(F)c3)cc(O)cc2s1	-16%	35µM*	-5%	i	?
O=c1[nH]c2ccc(Cl)cc2c(-c2ccccc2)c1SC(=S)N1CCOCC1	13µM*	0%	-65%	i	-7%
C[C@@H]1CN(Cc2cc(C(N)=O)oc2C(C)(C)C)CC[C@@]1(O)C1CCC1	·	10%	·	·	·
C/C(=N\NS(=O)(=O)c1ccc(Br)cc1)c1ccncc1	-3%	32µM*	0%	i	-17%
CN1CCN(C(=O)C2CCN(c3nc(Cl)nc4nc[nH]c34)CC2)CC1	·	0%	·	·	·
SMILES	TGFb SMAD3 inh	12-LOX inh	HepG2 viability	S2 tox	ATXN2 expr inh
COc1cccc(C(=O)Nc2nc(-c3ccc(S(=O)(=O)N4CCOCC4)cc3)cs2)c1	8%	-25%	-2%	?	16µM*
COc1ccc(C2Cn3nnc(C(=O)N4CCN(C(=O)c5ccc(F)cc5Cl)CC4)c3CO2)cc1 (centres undefined)	·	23%	·	·	·
CCOc1ccc2c(c1)c(N=NC(N)=S)c(O)n2C	-4%	5µM*	-20%	i	-33%
Cn1c(=O)[nH]c(=O)c2c1nc(Sc1ccccc1)n2Cc1ccccc1	·	-20%	·	·	·
CN1C(=O)C(C)(C)c2cc(S(=O)(=O)NCc3ccc(C(=O)Nc4ccc(Cl)cc4)cc3)ccc21	4µM*	-15%	-28%	·	·
CCC(c1nnnn1C1CCCC1)N(Cc1cccs1)Cc1cc2cc(C)ccc2[nH]c1=O (centres undefined)	3%	?	-10%	?	32µM*
Cc1ccc(C(=O)N2CCCC(N3CCN(c4cccc(C(F)(F)F)c4)CC3)C2)s1 (centres undefined)	11µM*	32%	-45%	?	·
Cc1cccc(N2NC3(CCCC(C)C3)NC2=S)c1C (centres undefined)	·	8.9µM*	·	·	·
CC(C)NC(=O)CON=C1c2ccccc2-c2ccccc21	·	9%	·	·	·
CCN(CC)c1ccc(/C=C/c2ccc3ccccc3n2)cc1	2.5µM*	·	3.2µM*	·	·
Cc1ccc(-c2csc(NC(=O)C[n+]3cc(-c4ccccc4)n4c3CCC4)n2)cc1	22µM*	68%	-10%	?	-14%
CCCCC[C@@H]1C=C(C(=O)O)[C@H](c2ccc(Br)cc2)N1S(=O)(=O)c1ccc(C)cc1	?	35µM*	-47%	i	0%
CCC1(C(=O)N2CCc3ccccc3C2)CCCCC(=O)N1 (centres undefined)	·	2%	·	·	·
Cc1ccc(-c2ccc(/C=C3\C(=O)ON=C3c3ccccc3)o2)c([N+](=O)[O-])c1	-4%	4.5µM*	-17%	35µM*	?
CC(=O)N(Cc1cccnc1)c1nc2c(F)cc(F)cc2s1	-21%	-20%	-20%	·	·
Cc1nc(-c2ccccc2)sc1C(=O)NS(=O)(=O)c1ccc(CN2CCN(c3ccccc3)CC2)cc1	·	32µM*	·	i	11%
CCOP(=O)(OCC)c1nc(-c2cccc3ccccc23)oc1NC	·	-19%	·	·	·
O=C(C1CCCCC1)N(Cc1cccnc1)c1nc2c(F)cc(F)cc2s1	22µM*	-43%	-36%	·	·
COc1ccc2c(c1)[nH]c1c(=O)n(/N=C/C3C(C)C=C(C)CC3C)c(=O)[nH]c12 (centres undefined)	-23%	?	-28%	i	?
CC(C)CN1C(=O)C2(CC(=O)Nc3[nH]ncc32)c2ccccc21 (centres undefined)	·	7%	·	·	·
FC1CCN(Cc2cn(Cc3ccccc3)nc2-c2cc3ccccc3o2)CC1	·	4%	·	·	·
COc1ccccc1CNc1nc(NCc2ccccc2F)c2sccc2n1	13µM*	·	-121%	?	?
COc1ccc2oc(=O)c(C(=O)Nc3cccc(C(=O)O)c3)cc2c1	36%	0%	-1%	i	0.89µM*
CCCCNC(=O)N1CCC(C(=O)O)CC1	·	-1%	·	·	·
COc1cc2c(NC3CCN(C(C)C)CC3)nc(C3CCCCC3)nc2cc1OCCCN1CCCC1	·	28%[57.4 µM]	·	·	22µM*
CCC(C)(C)C1CCc2c(sc(N)c2C#N)C1 (centres undefined)	·	28µM*	·	·	·
NC(=O)c1ccc(COC(=O)c2ccc(Cl)cc2)cc1	·	7%	·	·	·

Bioassay records as filed in PubChem BioAssay.
